Source: PubChem
An excerpt weighted towards active compounds, which were near 0.92% of everything screened.
AGP1-GFP MLPCN = yeast TOR pathway AGP1-GFP modulation; GFP response vs DMSO, % at 10 µM; S. cerevisiae AGP1-GFP multiplex flow cytometry, 3 h; GFP as percent of DMSO wells; hit rate 0.02% among 320,000;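 active means GFP response relative to DMSO above a set limit, near screen average plus 3 SD, cut at about 150% in these data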;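 further: median GFP channel fluorescence of the gated AGP1 strain per well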
LAP4-GFP MLPCN = modulators of TOR pathway LAP4-GFP in S. cerevisiae; AID 2023; hit rate 0.34% among 320,000; GFP response vs DMSO, % at 10 µM; S. cerevisiae LAP4-GFP multiplex, flow cytometry GFP, 3 h; median GFP as percent of DMSO wells;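 active means GFP response vs DMSO above a set limit, about the screen mean plus 3 SD, cut at about 150% in these data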
CIT2-GFP yeast = yeast TOR pathway CIT2-GFP modulation | hit rate 0.065% among 320,000 | S. cerevisiae CIT2-GFP strain, flow cytometry, 3 h; 100 means same as DMSO wells | GFP response vs DMSO, % at 10 µM | AID 2029;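 active means GFP response relative to DMSO above a set limit, near the screen mean plus 3 SD, cut at about 150% in these data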;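 further: ratio of well median GFP fluorescence to mean of DMSO wells on the plate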
RPL19A-GFP yeast = yeast TOR pathway RPL19A-GFP modulation; hit rate 0.3% among 330,000; AID 2025; S. cerevisiae RPL19A-GFP strain, flow cytometry, 3 h; hits give low values; percent response vs DMSO, % at 10 µM;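 active means percent response vs DMSO below 50%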;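 further: median channel GFP fluorescence of the barcoded RPL19A-GFP strain; ratio of sample median GFP to plate DMSO average so 100% = DMSO; lower means less RPL19A-GFP as with rapamycin TOR inhibition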
MEP2-GFP yeast = yeast TOR pathway MEP2-GFP modulation; GFP response vs DMSO, % at 10 µM; S. cerevisiae MEP2-GFP strain, flow cytometry GFP, 3 h; 100% = DMSO control level; AID 2016; hit rate 0.51% among 330,000;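 active means GFP response versus DMSO above a set limit, roughly screen mean plus 3 SD, cut at about 180% in these data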;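 further: median GFP fluorescence of the barcode-gated MEP2-GFP cells per well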
LAP4-GFP pick2 = reconfirmed LAP4-GFP TOR pathway modulator in yeast; shares compounds with LAP4-GFP MLPCN; S. cerevisiae LAP4-GFP strain, flow cytometry GFP, 3 h; GFP response vs DMSO, % at 10 µM; hit rate 20% among 590; AID 2621;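 active means GFP signal as percent of the solvent control above about 150%, meaning raised reporter expression, limit read from the data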;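 further: ratio of well median GFP fluorescence to plate DMSO mean so 100% = DMSO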
MEP2-GFP pick2 = second confirmation of modulators of TOR reporter MEP2-GFP in yeast. shares compounds with LAP4-GFP MLPCN. S. cerevisiae MEP2-GFP strain, flow cytometry GFP, 3 h. GFP response vs DMSO, % at 10 µM. hit rate 10% among 590;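 active means GFP signal above 150% of the solvent control wells, that is a rise of more than half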;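 further: median channel GFP fluorescence of all gated yeast cells per well; ratio of median GFP to plate DMSO average so 100% = DMSO level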
RPL19A GFP CP2 = yeast RPL19A-GFP TOR reporter modulation, second cherry pick | GFP response vs DMSO, % at 10 µM | shares compounds with LAP4-GFP MLPCN | hit rate 3% among 590 | S. cerevisiae RPL19A-GFP strain, flow cytometry GFP, 3 h; hits give low values; 100% means same as DMSO wells;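 active means under 65% GFP response relative to DMSO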;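 further: median GFP channel fluorescence per well over the all cells gate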
CIT2 GFP CP2 = second confirmation of modulators of TOR reporter CIT2-GFP in yeast | AID 2624 | hit rate 8% among 590 | shares compounds with LAP4-GFP MLPCN | GFP response vs DMSO, % at 10 µM | S. cerevisiae CIT2-GFP strain, flow cytometry GFP, 3 h; DMSO control wells read 100%;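 active means GFP response vs DMSO above about 150%, limit read from the data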;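 further: median green fluorescence per well over all gated yeast cells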
AGP1-GFP pick2 = second confirmation of modulators of TOR reporter AGP1-GFP in yeast. shares compounds with LAP4-GFP MLPCN. S. cerevisiae AGP1-GFP strain, flow cytometry GFP, 3 h. percent response vs DMSO, % at 10 µM. 590 tested, under 10 active;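 active means over 150 percent of DMSO response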;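 further: median GFP channel fluorescence over all cells without mother daughter split; sample median GFP divided by mean DMSO control so 100% equals DMSO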
Yeast autofluor = counter-screen for compound autofluorescence in yeast s288c cells; fluorescence change (kMESF span) at 33 µM; shares compounds with LAP4-GFP MLPCN; S. cerevisiae s288c, 520 nm autofluorescence, flow cytometry, 3 h; hits give high values; zero means same as solvent-only cells; 610 tested, under 10 active; AID 2757;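 active means fluorescence span over the dose series, or activity score, above about 33, limit read from the data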
Yeast autofl DR = yeast s288c autofluorescence artifact in dose response | shares compounds with LAP4-GFP MLPCN | S. cerevisiae s288c parental, compound autofluorescence, flow cytometry, 3 h | fluorescence change (span) at 33 µM | 110 tested, under 10 active;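 active means fluorescence change span, or the activity score built from it, above 25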
TORC1 bypass gr = stops wildtype yeast growth while TORC1 bypass cells still grow. shares compounds with LAP4-GFP MLPCN. S. cerevisiae BY4741 spot growth rating, 48-72 h; hits give low values. growth rating (0-3) at 30 µM. 120 tested, under 10 active;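 active means growth rating at most 1 for wild type yeast while the TORC1 bypass strain still grows fully, rated 3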
* hit, by the source's call; . = no result shown; ! = a repeat was not active; [ ] = dose if it differs, or a comment.

SMILES	AGP1-GFP MLPCN	LAP4-GFP MLPCN	CIT2-GFP yeast	RPL19A-GFP yeast	MEP2-GFP yeast	LAP4-GFP pick2	MEP2-GFP pick2	RPL19A GFP CP2	CIT2 GFP CP2	AGP1-GFP pick2	Yeast autofluor	others
N#Cc1ccc(N=c2ssnc2Cl)cc1	87.0	157.8*!	101.6	93.6	92.0	125.0	114.8	96.2	123.3	96.2	1.41
COCCCNC(=O)c1cc2c(=O)n3cccc(C)c3nc2n(C(C)C)c1=N	92.2	95.1	92.1	62.9	126.4	100.0	101.5	101.5	100.7	103.2	.
NCCCn1c(C(=O)c2ccc(Cl)cc2)c2ccc([N+](=O)[O-])cc2[n+]1[O-]	96.3	113.2	99.8	105.2	111.7	.	.	.	.	.	.
C#CCOc1c(Br)cc(/C=C2/C(=O)ON=C2C)cc1OC	89.0	197.5*	94.9	91.0	98.4	187.4*	136.2	92.7	122.4	101.4	0.51
CCOC(=O)COc1ccccc1/C=C\[N+](=O)[O-]	76.5	188.4*	74.2	72.4	91.4	140.3	122.3	95.7	112.6	101.0	.
Cc1ccc(C(CC(=O)O)NC(=O)c2ccc(S(=O)(=O)N3CC(C)OC(C)C3)cc2)cc1 (stereo not given)	97.1	113.8	109.5	100.4	195.9*	98.2	99.6	99.1	96.0	98.6	0
COc1ccc(NC(=O)CC2C(=O)Nc3ccccc3N2CC(=O)N2CCCC2)cc1 (stereo not given)	95.7	89.7	94.7	95.4	90.8	.	.	.	.	.	.
COc1ccc(CC(=O)N2CCCC2)c(OC)c1	99.1	98.7	101.3	99.2	99.9	.	.	.	.	.	.
COc1ccc(-c2c(C(C)=O)c(C)nc3sc4c(=N)n(N)cnc4c23)cc1	113.0	105.9	109.8	107.4	112.5	.	.	.	.	.	.
O=C(Nc1cccc(F)c1)c1ccc(-c2ccccc2Cl)o1	95.6	115.0	92.6	108.2	102.2	.	.	.	.	.	.
C=C(CC[C@@H](O)C(C)(C)O)[C@H]1CC[C@]2(C)[C@@H]1CCC1[C@@]3(C)CCC(=O)C(C)(C)C3CC[C@]12C (stereo not given in full)	111.5	157.8*	81.7	98.6	88.5	105.8	96.5	95.8	92.7	100.6	.
COc1ccc(C(=O)NC(=S)NNC(=O)c2cnccn2)cc1OC	79.3	154.6*[may fluoresce green]	95.3	96.9	104.5	168.3*	154.7*	102.8	126.7	90.1	0.51
CC1(C(=O)NC(=S)NNC(=O)c2ccncc2)CCCCC1	155.8*[may fluoresce green]	160.4*[may fluoresce green]	227.2*[may fluoresce green]	73.9	543.5*[may fluoresce green]	101.9	104.8	100.0	107.4	97.5	0.2
C=CCNC(=O)N[C@@H](Cc1ccccc1)C(=O)OC	105.1	110.2	100.7	100.0	93.2	.	.	.	.	.	.
CCc1ccc(-c2ccc(SCC(=O)Nc3nnc(C)s3)nn2)cc1	100.2	101.0	100.3	98.3	101.5	.	.	.	.	.	.
Cc1cc(-c2cc(C(=O)Nc3ccccc3)on2)nc(NC2CCCC2)n1	90.6	116.0	88.8	107.0	98.6	109.6	103.2	105.9	100.7	97.5	.
